# Test results published in PubChem BioAssay (NCATS).
# Results filed as inconclusive are left out. Where a call stands in place of a potency, no number is given. Active and inactive are the calls of the source. Calls come from the whole dose curve; as a rule, active = well fitted curve in the direction sought with a large enough effect; inconclusive = small, poorly fitted or top-dose-only effect, or another doubt; inactive = no such curve, though single readings can be large; an effect the other way counts as inactive or inconclusive.
# What was measured:
# [1] = S16 Schwann cell PMP22 intronic element firefly luciferase assay (AID 624032); note: nearly all actives have a fitted effect of over 30% in size
# Summary of the method: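 Rat S16 Schwann cells stably carrying firefly luciferase driven by a PMP22 intronic element, in 10% FBS, treated 24 h at 37 C. ONE-Glo luminescence normalized to PTC124 control and DMSO (0%); curves classed by r2, magnitude and activity.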
# [2] = test system: 3D7; experiment: qHTS profiling for inhibitors of Plasmodium falciparum proliferation (AID 504749); note: nearly all actives have a fitted effect of over 60% in size; conditions: P. falciparum in erythrocytes, SYBR Green DNA, 72 h; series mostly up to 12.8 µM
# Summary of the method: (§1)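 Each compound contacts P. falciparum-infected red blood cells for 72 h at 37 C; lysis buffer (Tris, EDTA, saponin, Triton X, SYBR Green I) is added and fluorescence measured next morning; values normalized to controls.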
# [3] = test system: AA1029; experiment: as above; conditions: P. falciparum in erythrocytes, SYBR Green DNA, 72 h; series mostly up to 12.8 µM
# Summary of the method: as §1
# [4] = test system: ATS95; experiment: as above; conditions: P. falciparum in erythrocytes, SYBR Green DNA, 72 h; series mostly up to 12.8 µM
# Summary of the method: as §1
# [5] = test system: CP185; experiment: as above; conditions: P. falciparum in erythrocytes, SYBR Green DNA, 72 h; series mostly up to 12.8 µM
# Summary of the method: as §1
# [6] = test system: CP237; experiment: as above; conditions: P. falciparum in erythrocytes, SYBR Green DNA, 72 h; series mostly up to 12.8 µM
# Summary of the method: as §1
# [7] = test system: CP238; experiment: as above; conditions: P. falciparum in erythrocytes, SYBR Green DNA, 72 h; series mostly up to 12.8 µM
# Summary of the method: as §1
# [8] = test system: CP252; experiment: as above; conditions: P. falciparum in erythrocytes, SYBR Green DNA, 72 h; series mostly up to 12.8 µM
# Summary of the method: as §1
# [9] = test system: CP265; experiment: as above; conditions: P. falciparum in erythrocytes, SYBR Green DNA, 72 h; series mostly up to 12.8 µM
# Summary of the method: as §1
# [10] = test system: CP335; experiment: as above; conditions: P. falciparum in erythrocytes, SYBR Green DNA, 72 h; series mostly up to 12.8 µM
# Summary of the method: as §1
# [11] = test system: DIV30; experiment: as above; conditions: P. falciparum in erythrocytes, SYBR Green DNA, 72 h; series mostly up to 12.8 µM
# Summary of the method: as §1
# [12] = test system: Dd2; experiment: as above; conditions: P. falciparum in erythrocytes, SYBR Green DNA, 72 h; series mostly up to 12.8 µM
# Summary of the method: as §1
# [13] = test system: ECU; experiment: as above; conditions: P. falciparum in erythrocytes, SYBR Green DNA, 72 h; series mostly up to 12.8 µM
# Summary of the method: as §1
# [14] = test system: N140; experiment: as above; conditions: P. falciparum in erythrocytes, SYBR Green DNA, 72 h; series mostly up to 12.8 µM
# Summary of the method: as §1
# [15] = test system: P93_24; experiment: as above; conditions: P. falciparum in erythrocytes, SYBR Green DNA, 72 h; series mostly up to 12.8 µM
# Summary of the method: as §1
# [16] = test system: PAD; experiment: as above; conditions: P. falciparum in erythrocytes, SYBR Green DNA, 72 h; series mostly up to 12.8 µM
# Summary of the method: as §1
# [17] = test system: PC26; experiment: as above; conditions: P. falciparum in erythrocytes, SYBR Green DNA, 72 h; series mostly up to 12.8 µM
# Summary of the method: as §1
# [18] = test system: TAB109; experiment: as above; conditions: P. falciparum in erythrocytes, SYBR Green DNA, 72 h; series mostly up to 12.8 µM
# Summary of the method: as §1
# [19] = test system: TAB165; experiment: as above; conditions: P. falciparum in erythrocytes, SYBR Green DNA, 72 h; series mostly up to 12.8 µM
# Summary of the method: as §1
# [20] = test system: 7G8; experiment: as above; conditions: P. falciparum in erythrocytes, SYBR Green DNA, 72 h; series mostly up to 12.8 µM
# Summary of the method: as §1
# Potency is the fitted concentration of half-maximal effect.
Compound,Potency [1],Potency [2],Potency [3],Potency [4],Potency [5],Potency [6],Potency [7],Potency [8],Potency [9],Potency [10],Potency [11],Potency [12],Potency [13],Potency [14],Potency [15],Potency [16],Potency [17],Potency [18],Potency [19],Potency [20]
CCC(C)C(=O)OC1CC(O)C=C2C=CC(C)C(CCC(O)CC(O)CC(=O)O)C21 (centres undefined),inactive,inactive,inactive,inactive,inactive,inactive,inactive,inactive,inactive,inactive,inactive,inactive,inactive,inactive,inactive,inactive,inactive,inactive,inactive,–
CCCCCCCCCc1ccc(OCCOCCOCCOCCOCCOCCOCCOCCOCCO)cc1,–,–,inactive,inactive,inactive,–,inactive,inactive,inactive,–,inactive,–,–,–,–,–,–,inactive,7.08 µM (active),12.6 µM (active)
CCC(=O)O[C@@]1(C(=O)CCl)C(C)CC2C3CCC4=CC(=O)C=C[C@@]4(C)[C@]3(F)C(O)C[C@]21C (some centres undefined),inactive,–,10 µM (active),11.2 µM (active),–,10 µM (active),7.94 µM (active),12.6 µM (active),–,10.7 µM (active),12 µM (active),–,–,8.91 µM (active),7.94 µM (active),7.94 µM (active),10.7 µM (active),11.2 µM (active),–,3.98 µM (active)
C[C@@]12CCC(=O)C=C1C=CC1C2CC[C@]2(C)C1CC[C@@]21CCC(=O)O1 (some centres undefined),–,inactive,inactive,inactive,–,inactive,inactive,inactive,inactive,inactive,inactive,inactive,inactive,–,inactive,inactive,inactive,–,–,–
CC(=O)OCC(=O)[C@@]12OC3(CCCC3)OC1CC1C3CCC4=CC(=O)C=C[C@@]4(C)[C@]3(F)C(O)C[C@]12C (some centres undefined),inactive,–,–,–,inactive,–,–,–,–,–,–,–,–,11.2 µM (active),–,–,–,–,–,11.2 µM (active)
NC(CCC(=O)N[C@@H](CS)C(=O)NCC(=O)O)C(=O)O (some centres undefined),–,6.31 µM (active),–,–,–,3.55 µM (active),–,–,7.94 µM (active),6.01 µM (active),12 µM (active),5.01 µM (active),10 µM (active),4.47 µM (active),3.16 µM (active),6.31 µM (active),12 µM (active),4.47 µM (active),3.98 µM (active),0.708 µM (active)
CCOC(=O)C1=CC(OC(CC)CC)C(NC(C)=O)C(N)C1 (centres undefined),inactive,inactive,inactive,inactive,inactive,inactive,inactive,inactive,inactive,inactive,–,inactive,inactive,inactive,inactive,inactive,–,inactive,inactive,–
CC1(C)S[C@H]2C(NC(=O)[C@@H](N)c3ccc(O)cc3)C(=O)N2[C@@H]1C(=O)O (some centres undefined),inactive,inactive,inactive,inactive,inactive,inactive,inactive,inactive,inactive,inactive,inactive,inactive,inactive,inactive,inactive,inactive,inactive,inactive,inactive,inactive
COC1OC(CO)C(OC2OC(C(=O)O)C(OC3OC(COS(=O)(=O)O)C(OC4OC(C(=O)O)C(OC5OC(CO)C(OC6OC(C(=O)O)C(OC7OC(COS(=O)(=O)O)C(OC8OC(C(=O)O)=C[C@H](O)C8OS(=O)(=O)O)C(O)C7NC(C)=O)[C@@H](O)C6O)C(O)C5NC(C)=O)[C@@H](O)C4O)C(O)C3NC(C)=O)[C@@H](O)C2O)C(O)C1NC(C)=O (some centres undefined),inactive,–,–,–,–,–,–,–,–,–,–,–,–,–,–,–,–,–,–,7.08 µM (active)
CCC1OC(=O)C(C)[C@@H](O[C@H]2C[C@@](C)(OC)C(O)C(C)O2)C(C)[C@@H](O[C@@H]2OC(C)CC(N(C)C)C2O)[C@@](C)(O)CC(C)C(=O)[C@@H](C)C(O)[C@]1(C)O (some centres undefined),inactive,inactive,inactive,inactive,inactive,inactive,inactive,inactive,inactive,–,inactive,inactive,inactive,inactive,inactive,inactive,inactive,–,inactive,inactive
C[C@@]12C=CC(=O)C=C1CCC1C3CC(O)[C@@](O)(C(=O)CO)[C@]3(C)CC(O)[C@]12F (some centres undefined),inactive,inactive,inactive,inactive,inactive,inactive,inactive,inactive,inactive,inactive,inactive,inactive,inactive,inactive,inactive,inactive,inactive,inactive,inactive,inactive
C=Cc1c(C)/c2[n-]/c1=C\c1[n-]c(c(CC)c1C)/C=c1\[n-]c3c(c1C)C(=O)C(C(=O)[O-])C=3c1[n-]c(c(C)c1CCC(=O)[O-])\C=2.[Cu].[Na+].[Na+] (centres undefined),inactive,inactive,–,–,inactive,–,–,–,inactive,–,inactive,–,–,–,–,–,–,–,–,–
CO[C@]12C(COC(N)=O)C3=C(C(=O)C(C)=C(N)C3=O)N1CC1NC12 (some centres undefined),–,–,2 µM (active),1 µM (active),0.708 µM (active),inactive,0.631 µM (active),0.794 µM (active),–,–,–,0.398 µM (active),1.41 µM (active),0.631 µM (active),1 µM (active),0.631 µM (active),–,2.24 µM (active),0.447 µM (active),0.708 µM (active)
CCC1OC(=O)CC(O)C(C)[C@@H](O[C@@H]2OC(C)[C@H](O[C@@H]3C[C@@](C)(O)C(O)C(C)O3)C(N(C)C)C2O)[C@H](CC=O)CC(C)C(=O)/C=C/C(C)=C/[C@@H]1COC1OC(C)C(O)C(OC)[C@@H]1OC (some centres undefined),–,–,–,–,–,–,–,–,–,1.35 µM (active),–,0.891 µM (active),inactive,–,–,–,–,0.891 µM (active),–,–
OCC1OC(n2cnc3c(=S)nc[nH]c32)C(O)C1O (centres undefined),2.87 µM (active),inactive,inactive,inactive,inactive,inactive,inactive,inactive,inactive,inactive,inactive,inactive,inactive,inactive,inactive,inactive,inactive,inactive,inactive,–
OCC1O[C@H](OC2C(CO)O[C@@](O)(CO)C2O)C(O)C(O)C1O (some centres undefined),inactive,inactive,inactive,inactive,inactive,inactive,inactive,inactive,inactive,inactive,inactive,inactive,inactive,inactive,inactive,inactive,inactive,inactive,inactive,inactive
COc1ccc(-c2cc(=O)c3c(O)cc(O[C@H]4OC(COC5OC(C)C(O)C(O)[C@H]5O)C(O)C(O)C4O)cc3o2)cc1O (some centres undefined),inactive,inactive,inactive,inactive,inactive,inactive,inactive,inactive,inactive,inactive,inactive,inactive,inactive,inactive,inactive,inactive,inactive,inactive,inactive,inactive
COC1CC(O[C@H]2/C(C)=C/CC3CC(C[C@]4(CCC(C)C(C5CCCCC5)O4)O3)OC(=O)[C@H]3C=C(C)/C(=N/O)C4OC/C(=C\C=C\[C@@H]2C)[C@@]43O)OC(C)C1O (some centres undefined),–,–,–,–,–,–,–,–,–,–,–,inactive,–,–,–,–,inactive,–,–,12.6 µM (active)
CC(C)Oc1ccc2c(=O)cc(-c3ccccc3)oc2c1,inactive,inactive,inactive,inactive,inactive,inactive,inactive,inactive,inactive,inactive,inactive,inactive,inactive,inactive,–,inactive,inactive,inactive,inactive,inactive
COc1ccc(CC(N)C(=O)NC2C(CO)OC(n3cnc4c(N(C)C)ncnc43)C2O)cc1 (centres undefined),1.28 µM (active),1 µM (active),1 µM (active),1 µM (active),0.631 µM (active),0.891 µM (active),0.794 µM (active),0.794 µM (active),0.891 µM (active),0.757 µM (active),0.849 µM (active),0.355 µM (active),0.891 µM (active),0.631 µM (active),0.708 µM (active),0.447 µM (active),0.849 µM (active),0.891 µM (active),0.794 µM (active),0.316 µM (active)
CC(=O)N[C@@H]1C(O)OC(CO)C(O)C1O (some centres undefined),inactive,inactive,inactive,inactive,inactive,inactive,inactive,inactive,inactive,inactive,inactive,–,inactive,inactive,inactive,inactive,inactive,inactive,inactive,–
